# Screens as filed in PubChem.
# Hits are enriched below; roughly 14% of the tested compounds scored in any of these assays.
# Pf growth 48h: inhibits P. falciparum growth in the first generation, 48 h; P. falciparum luciferase growth in erythrocytes, 48 h; Potency, µM (series often up to 28.7 µM), without a hit: at the highest dose activity change, negative = inhibition, most hits filed as inhibitors; 310,000 compounds, 5.9% hits; AID 504832; further: potency means the concentration at half of the fitted maximal effect
#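 Luciferase-expressing parasites in RBCs, 2% Hct / 0.1% parasitemia final; RPMI 1640 + 0.5% Albumax; 37 C, 5% CO2, one generation; luminescence read-out, lower signal = inhibition.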
# FBPA Giardia inh: blocks Giardia fructose-bisphosphate aldolase activity | purified Giardia FBPA | Potency, µM (doses to about 59.6 µM), inactives show at the top dose activity, negative = inhibition, most hits filed as inhibitors | 290,000 compounds, 0.71% hits | A8B2U2; further: potency means the concentration at half of the fitted maximal effect; nearly all actives have a fitted effect of over 55% in size
# Target sequence (A8B2U2 whole entry, looked up): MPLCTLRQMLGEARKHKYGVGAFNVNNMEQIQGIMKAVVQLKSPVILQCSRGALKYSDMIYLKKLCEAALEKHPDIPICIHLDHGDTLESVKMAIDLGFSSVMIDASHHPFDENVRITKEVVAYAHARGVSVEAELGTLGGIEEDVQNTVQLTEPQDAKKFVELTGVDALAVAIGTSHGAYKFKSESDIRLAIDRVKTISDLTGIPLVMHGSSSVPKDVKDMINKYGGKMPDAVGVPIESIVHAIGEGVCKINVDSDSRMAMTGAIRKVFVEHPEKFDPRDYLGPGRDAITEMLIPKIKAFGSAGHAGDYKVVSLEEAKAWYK
#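 40 nM FBPA preincubated 10 min at RT with compound (up to 57.5 uM final), then substrate plus GAPDH/TPI/NAD/arsenate coupling and diaphorase/resazurin added. Fluorescence read after 20 min at RT, 525/598 nm.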
# HCMV inh: blocks human cytomegalovirus replication; 410,000 compounds, 4.5% hits; HFF cells, HCMV-luciferase reporter, 72 h; hits give low values; activity change, negative = inhibition, % at 57.5 µM; in the data active means activity change below about -60%; inconclusive means no clear call, values can overlap the other calls; inactive means above about -39%
#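 HFF cells seeded 16 h at 37C, treated with compounds, infected with luciferase-reporter HCMV at MOI 1 PFU/cell; luciferase read at 72 h post infection, normalized to buffer-only and Salinomycin controls.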
# Pf growth 96h: P. falciparum growth inhibition at 96 hour, primary screen for plastid delayed-death inhibitors | Potency, µM (doses to about 28.7 µM), for inactives: top-dose activity change, negative = inhibition, usual class: inhibitors | 320,000 compounds, 6.9% hits | P. falciparum luciferase reporter growth, 96 h; further: potency means the concentration at half of the fitted maximal effect
#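 Luminescence readout: decreased luciferase signal marks inhibited growth of reporter-expressing P. falciparum in infected red cells (2% hematocrit, 0.05% parasitemia final), exposed to compound two generations (96 h, 37 C, 5% CO2).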
# Sm TGR block: blocks Schistosoma mansoni thioredoxin glutathione reductase; purified TGR, DTNB reduction, TNB absorbance 405 nm; AID 485364; Potency, µM (top dose mostly 114 µM), for the others: at the top dose activity change, negative = inhibition, actives largely listed as inhibitors; Q962Y6; 360,000 compounds, 3% hits; further: potency means the concentration at half of the fitted maximal effect; nearly all actives have a fitted effect of over 60% in size
#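 Kinetic colorimetric format: TGR-catalysed, NADPH-driven DTNB reduction monitored via TNB absorbance. Enzyme dispensed at 20 nM; compound exposure 15 min at room temperature before reaction start.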
# * marks the source's active call; other numbers are inactive results; i = inactive; ? = inconclusive; / = no result shown; ! = not active in a repeat; [ ] = another dose, or the depositor's remark. Unless noted, the call rests on the fitted dose curve; in most records, active means well fitted curve in the direction sought with a large enough effect; inconclusive means small, poorly fitted or top-dose-only effect, or another doubt; inactive means no such curve, though single readings can be large; an effect the other way counts as inactive or inconclusive. On the % scale 0 is the no-effect control and ±100 the full control effect.
SMILES,Pf growth 48h,FBPA Giardia inh,HCMV inh,Pf growth 96h,Sm TGR block
COC(=O)C1=C(c2ccc(F)cc2OCc2ccccc2)C[C@@H]2CC[C@H]1N2C(=O)NC1Cc2ccccc2C1,?,/,-8,1.7µM*,-6%
CC(C)NC(=O)C1CCN(C2CCN(C(=O)c3scc4c3CCCC4)CC2)CC1,?,-2%,-12,?,6%
Cc1ccc(C)n1C1C(=O)N(Cc2ccc(C(F)(F)F)cc2)c2ccccc21 (centres undefined),/,/,30,/,/
OCCNCCc1c[nH]c2ccc(OCc3ccccc3)cc12,?,5%,-60*,?,?
COc1ccc(C2/C=C\CN(C(=O)C3CC3)[C@H](Cc3ccccc3)C(=O)N2Cc2ccc(F)cc2)cc1 (some centres undefined),10µM*,-1%,/,?,-27%
Cc1cc(N2CCN(S(=O)(=O)c3ccc(Cl)c(Cl)c3)CC2)c2ccccc2n1,12µM*,9%,?,1%,/
N=c1sccn1CC(=O)Nc1ccccc1Sc1ccccc1,-8%,0%,-62*,0%,2%
CCS(=O)(=O)Nc1cc(OC)c(OC)cc1Cc1nccc2cc(OC)c(OC)cc12,-28%,5%,70,0%,-16%
CCOC(=O)c1cnn(-c2ccccc2)c1-n1cccc1C(=O)C(=O)Nc1ccccc1C(F)(F)F,13µM*,-7%,-23,15µM*,2%
COc1cc(C(C)=NNC(=O)c2ccncc2)ccc1O,/,/,-101*,/,/
Cc1ccc2c(=O)cc(CSc3ccccc3)[nH]c2c1C,/,/,-9,/,-1%
COc1ccc(C)cc1-n1nnnc1SCC(=O)N1CCC(C(=O)Nc2nccs2)CC1,-60%,8%,-36,1.7µM*,17%
COc1ccc(OC)c(NC(=O)CCN2C(=O)c3ccccc3C2=O)c1,70%,5%,16,?,1%
CCOc1ccc(-c2cc(C(=O)NCc3ccc(OCC)c(OC)c3)[nH]n2)cc1,/,/,-5,/,9%
CN(C)CCNC(=O)COc1ccc(C23CC4CC(CC(C4)C2)C3)cc1,-4%[5.75 µM],0%,-68*,52%,16%
CC12CCC(=O)C=C1CCC1C2C(O)CC2(C)C1CCC21OCC1=O (centres undefined),/,/,-92*,/,/
CC(C)c1ccc(O)c(N)c1,?,-23%,-17,2.9µM*,-20%
COc1ccc(-c2nnc(SCC(=O)N3CCCC3=O)n2N)cc1OC,/,/,0,/,/
COC(=O)C1=C(c2ccc(F)cc2OCc2ccccc2)C[C@@H]2CC[C@H]1N2C(=O)NCc1ccc(F)cc1,10µM*,/,-20,?,-9%
Cc1nn(-c2cc(C(F)(F)F)ccc2Cl)c2nc(C(Cl)(Cl)Cl)[nH]c(=O)c12,?,20%,-26,?,20µM*
CC(C)Cc1cc(C(=O)N2N=C(C(F)F)CC2(O)C(F)F)c2ccccc2n1 (centres undefined),13µM*,0%,-30,6.6µM*,-11%
COc1ccc(/C=N/Nc2nnc(C)n2N)cc1OC(C)=O,/,?,17,25%,7%
CCCCN(CCCC)S(=O)(=O)c1ccc(C(=O)Nc2nnc(COC)o2)cc1,?,15%,/,72%,12%
COc1ccc(S(=O)(=O)N2CCN=C2SCc2cccc(C)c2)cc1,?,2%,-75*,?,1%
CCc1ccc2nc(N3CCC(C(=O)NCCC(C)C)CC3)sc2c1,/,/,82,/,-4%
SMILES,Pf growth 48h,FBPA Giardia inh,HCMV inh,Pf growth 96h,Sm TGR block
CCn1cc(C(=O)NCCCN2CCCC(C)C2)c(=O)c2cc(S(=O)(=O)N3CCc4ccccc4C3)ccc21 (centres undefined),?,0%,-74*,?,-3%
CCOCCCN1C(=O)CN(C2CCCCCC2)C(=O)C1c1ccc(OC)cc1 (centres undefined),?,/,-7,0.83µM*,-3%
CCOC(=O)c1c(NC(=O)CCN2C(=O)c3ccccc3C2=O)sc(C(=O)OC(C)C)c1C,2%,-2%,3,?,-7%
O=S(=O)(c1ccc(F)cc1)N1CCN(C(=S)NCCc2ccccc2)CC1,1.9µM*,/,-20,?,4%
Cc1csc2nc(COC(=O)c3cccc(NC(=O)c4cccc(Cl)c4)c3)cc(=O)n12,/,/,-21,/,-13%
COc1ccc2c3n([n+]([O-])c2c1)C(C)CN=C3c1ccc(C)cc1 (centres undefined),/,/,20,/,/
Oc1ccccc1/C=N/NC(=S)NC1CC2CCC1C2 (centres undefined),3.7µM*,10%,?,1.3µM*,1%
CC(C)(C)OC(=O)C[C@H]1C/C=C\C[C@@H](CC(=O)N[C@H](CO)Cc2ccccc2)C(=O)NC[C@H](c2ccccc2)OC1=O,/,/,-34,/,/
O=C(NCC1COc2ccccc2O1)c1ccc(NC(=O)C(c2ccccc2)c2ccccc2)cc1 (centres undefined),9.3µM*,2%,11,?,8%
COc1ccccc1C(=O)NC(=S)Nc1ccccc1N1CCCC1,24%,/,?,3.7µM*,?
Cc1nn(-c2ccccc2)c(C)c1/C=N/NC(=O)CSc1nnc(SCc2cccc3ccccc23)s1,-26%,2%,-17,10µM*,1%
COc1ccccc1CNCC(O)(c1ccc(F)cc1)c1ccc(F)cc1,3.7µM*,3%,-35,4.7µM*,-11%
O=C1NC(Cc2ccc(O)cc2)c2nc3ccc(F)cc3c(=O)n2-c2cc(Cl)ccc21 (centres undefined),/,/,33,/,/
C/C(Cl)=C/Cc1c(C)[nH]c2ccc(C)cc2c1=O,0.37µM*,0%,67,12%,8%
CCO[C@@H]1OC(C(=O)NC2CC2)=C[C@H](c2ccccc2)[C@H]1CCCO,5%,-11%,11,3%,-3%
Cc1ccc(NC(=O)C2CCCN2S(=O)(=O)c2cccc3nsnc23)c(C)c1 (centres undefined),/,/,-6,/,8%
O=C(CN1C(=O)COc2ccc(S(=O)(=O)N3CCOCC3)cc21)N1CCN(c2ccccc2)CC1,/,/,7,/,2%
CCCCNC(=O)c1ccc(CNc2c(N3CCC(C(=O)OCC)CC3)c(=O)c2=O)cc1,12µM*,-10%,-61*!,?,4%
